Compounds without any hit were thinned out: in the full panel of roughly 83,000, 20% have a hit.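 Step 1: grow cells in 96-well plates. Step 2: add test compound at a single concentration. Step 3: incubate 48 h. Step 4: record percent growth.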 Calls of active or inactive are those of the source. How the source made its calls: active means growth percent below 10; inactive means the rest.
Tests used:
Experiment in all cases: NCI-60 one-dose screen, 48 h (100 = growth as untreated, 0 = no growth, -100 = all killed)
Details in all cases: 10 µM unless noted
T-47D breast = system: T-47D breast
BT-549 breast = system: BT-549 breast
MDA-MB-435 melanoma = system: MDA-MB-435 melanoma
SW-620 colon = system: SW-620 colon
MCF7 breast = system: MCF7 breast
HCT-116 colon = system: HCT-116 colon
HCC-2998 colon = system: HCC-2998 colon
KM12 colon = system: KM12 colon

Measured: growth

COc1cc2ncn3c(=O)c4c5c(sc4nc3c2cc1OC)CCCC5
inactive: T-47D breast 100% | BT-549 breast 99.9% | MDA-MB-435 melanoma 92.5% | SW-620 colon 90.1% | MCF7 breast 91.4% | HCT-116 colon 95.5% | HCC-2998 colon 102% | KM12 colon 97.4%

N#C/C(=C\c1ccc(Br)cc1)n1nnc2cc(F)c(F)cc21
active: T-47D breast -1.87% | MDA-MB-435 melanoma 4.75%
inactive: BT-549 breast 22.2% | SW-620 colon 13.2% | MCF7 breast 14% | HCT-116 colon 15.3% | HCC-2998 colon 40% | KM12 colon 10.3%

Cc1ccc(NS(=O)(=O)c2ccc3c(c2)C(=O)CC(c2ccc(C(=O)C(C)C)cc2)N3)cc1C (stereo not drawn)
inactive: T-47D breast 39.8% | BT-549 breast 65.6% | MDA-MB-435 melanoma 58.3% | SW-620 colon 70.5% | MCF7 breast 37.4% | HCT-116 colon 54% | HCC-2998 colon 89.9% | KM12 colon 71.9%

CC(=O)O[C@]1(C(C)=O)CCC2C3C[C@H](C)C4=CC(=O)CC[C@]4(C)C3CC[C@@]21C (stereo partly drawn)
inactive: T-47D breast 95.3% | BT-549 breast 63.6% | MDA-MB-435 melanoma 104% | SW-620 colon 112% | MCF7 breast 90.1% | HCT-116 colon 83.6% | HCC-2998 colon 106% | KM12 colon 103%

N#C/C(=C\c1ccc2c(c1)OCO2)n1nnc2cc(F)c(F)cc21
active: MDA-MB-435 melanoma 3.37%
inactive: T-47D breast 20.6% | BT-549 breast 60% | SW-620 colon 44.3% | MCF7 breast 44.4% | HCT-116 colon 47% | HCC-2998 colon 105% | KM12 colon 47.4%

Cc1ccc(C(=O)CSc2nc(-c3ccc(Br)cc3)c(C#N)c(=O)[nH]2)cc1
inactive: T-47D breast 93% | BT-549 breast 94% | MDA-MB-435 melanoma 93.2% | SW-620 colon 92.2% | MCF7 breast 101% | HCT-116 colon 95.9% | HCC-2998 colon 101% | KM12 colon 97.4%

Cc1cc(NCCCCNc2ccnc3cc(Cl)ccc23)nc(Nc2ccc(C(=O)N3CCCCC3)cc2)n1
active: T-47D breast -23.5% | MDA-MB-435 melanoma -84.3% | SW-620 colon -70.2% | MCF7 breast -49.1% | HCT-116 colon -48.9% | HCC-2998 colon -37.5%
inactive: BT-549 breast 92.9% | KM12 colon 25.8%

CCN(CC)Cc1cccc(C(=O)OC)c1
inactive: T-47D breast 88.3% | BT-549 breast 93.1% | MDA-MB-435 melanoma 101% | SW-620 colon 101% | MCF7 breast 90.9% | HCT-116 colon 89.9% | HCC-2998 colon 102% | KM12 colon 102%

CC(CCc1ccc(Cl)c(Cl)c1)NCc1ccc(C(C)(C)C)cc1 (stereo not drawn)
active: HCC-2998 colon -18.4%
inactive: T-47D breast 67.7% | BT-549 breast 68.9% | MDA-MB-435 melanoma 93.1% | SW-620 colon 80.2% | MCF7 breast 80.8% | HCT-116 colon 79.1% | KM12 colon 89.2%

COc1ccc(-c2nc(SCCC(C)C)nc(N/N=C\c3ccccc3O)c2C#N)cc1
inactive: T-47D breast 83.9% | BT-549 breast 100% | MDA-MB-435 melanoma 87.8% | SW-620 colon 72.1% | MCF7 breast 79% | HCT-116 colon 71% | HCC-2998 colon 104% | KM12 colon 91.4%

CN(C)CC1=NC2SC=C(c3ccccc3)C2C(=O)N1CC#N (stereo not drawn)
inactive: T-47D breast 86.8% | BT-549 breast 118% | MDA-MB-435 melanoma 95.3% | SW-620 colon 104% | MCF7 breast 121% | HCT-116 colon 103% | HCC-2998 colon 97.5% | KM12 colon 101%

O=C1N=c2cc3c(cc2=C/C1=C/c1sc(=S)n(CCc2ccc(O)cc2)c1O)OCCO3
active: SW-620 colon 5.91% | HCT-116 colon 7.52%
inactive: T-47D breast 81.5% | BT-549 breast 78.5% | MDA-MB-435 melanoma 61.1% | MCF7 breast 28.6% | HCC-2998 colon 29.4% | KM12 colon 52.5%

N=C1C(c2nc(-c3ccc(Br)cc3)cs2)=C(O)CN1CC1CCCO1 (stereo not drawn)
inactive: T-47D breast 95.7% | BT-549 breast 106% | MDA-MB-435 melanoma 88.8% | SW-620 colon 60% | MCF7 breast 78.4% | HCT-116 colon 25.7% | HCC-2998 colon 95.1% | KM12 colon 86.6%

O=c1cc(-c2ccc(Cl)cc2)[nH]c2ccccc12
active: MDA-MB-435 melanoma 5.74%
inactive: T-47D breast 87.2% | BT-549 breast 101% | SW-620 colon 56.9% | MCF7 breast 49.9% | HCT-116 colon 73.2% | HCC-2998 colon 76.7% | KM12 colon 43.7%

O=C1/C(=C/c2ccccc2)CCc2nc3ccccc3c(/C=C/c3ccc(Cl)cc3)c21
inactive: T-47D breast 54% | BT-549 breast 104% | MDA-MB-435 melanoma 95.6% | SW-620 colon 103% | MCF7 breast 51.8% | HCT-116 colon 57.7% | HCC-2998 colon 93.5% | KM12 colon 91.4%

COc1ccc(-c2nc(SCC(=O)Nc3nc(-c4ccccc4)cs3)[nH]c(=O)c2C#N)cc1
inactive: T-47D breast 84.3% | BT-549 breast 92.4% | MDA-MB-435 melanoma 101% | SW-620 colon 97.4% | MCF7 breast 96.4% | HCT-116 colon 86% | HCC-2998 colon 87.5% | KM12 colon 108%
